In the supplement of paper PMC7156485:
± gives the standard deviation of the averaged measurements.

Tests used:
Details in all cases: concentration: 10 µM; 24 h
HCC1569 [1] = assay: cell number relative to DMSO (% of DMSO); higher = more cells (less growth inhibition / toxicity)
How it was run: (§1)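 Cell number or H1.0 nuclear intensity appears as percent of the plate control, based on the median of replicates. Measurements came from HCC1569 and TDF cells exposed in triplicate to compounds at 10 µM for 24 h at 37 °C, then imaged in six fields per well at ×10. Positional effects were smoothed out of HCC1569 values.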

TDF [2] = assay: as above
How it was run: as §1

TDF [3] = assay: H1.0 immunofluorescence intensity relative to DMSO (% of DMSO); higher = stronger H1.0 induction, active = 120 or more
How it was run: as §1

HCC1569 [4] = assay: H1.0 immunofluorescence intensity relative to DMSO (% of DMSO); higher = stronger H1.0 induction, active = 140 or more
How it was run: as §1
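For H1.0 immunofluorescence intensity relative to DMSO in this document: TDF is a line of transformed human dermal fibroblasts of mesenchymal origin.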
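For cell number relative to DMSO in this document: TDF denotes transformed human dermal fibroblasts of mesenchymal origin.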

SMILES	cell number (HCC1569 [1])	cell number (TDF [2])	H1.0 immunofluorescence intensity (TDF [3])	H1.0 immunofluorescence intensity (HCC1569 [4])
NC(N)=NN=Cc1c(Cl)cccc1Cl [Guanabenz]	98.5	91.9	98.2 (inactive)	118 (inactive)
O=C1C(=O)c2ccccc2C(O)=C1C1CCC(c2ccc(Cl)cc2)CC1 (configuration not stated) [Atovaquone]	100	99	95 (inactive)	108 (inactive)
CC[N+](CC)(CC)CCOc1cccc(OCC[N+](CC)(CC)CC)c1OCC[N+](CC)(CC)CC [Gallamine]	101	107	93.8 (inactive)	104 (inactive)
CC1=NC(=NNc2ccc(S(=O)(=O)[O-])cc2S(=O)(=O)[O-])C(COP(=O)([O-])[O-])=C(C=O)C1=O.[Na+].[Na+].[Na+].[Na+]	102	103	90.1 (inactive)	97.3 (inactive)
CCCCCC=CCC=CCC1OC1CC=CCCCC(=O)O (configuration not stated) [8,9-Epoxyeicosatrienoic acid]	103	101	97.7 (inactive)	104 (inactive)
COc1nccc(-c2c(-c3ccc(F)cc3)ncn2C2CCNCC2)n1	93.7	104	84.3 (inactive)	99.5 (inactive)
CC(Oc1c(Cl)cccc1Cl)C1=NCCN1.Cl (configuration not stated) [Lofexidine.HCl]	98.9	107	100 (inactive)	96.1 (inactive)
CN(CCOc1ccc(CC(Nc2ccccc2C(=O)c2ccccc2)C(=O)O)cc1)c1ccccn1 (configuration not stated)	102	104	92.6 (inactive)	88.2 (inactive)
CCCCCC#CCC#CCC#CCC#CCCCC(=O)O	104	96.2	98.2 (inactive)	101 (inactive)
O=C1CSC(c2cccc(Br)c2)N1c1cc(Cl)ccc1O (configuration not stated)	102	96.5	94.8 (inactive)	103 (inactive)
CN1CCC(c2c(O)cc(O)c3c(=O)cc(-c4ccccc4Cl)oc23)C(O)C1 (configuration not stated) [Alvocidib]	59.4	19.9	132 (active)	111 (inactive)
Cc1ccc(C(=CCN2CCCC2)c2ccccn2)cc1.Cl [Triprolidine hydrochloride]	106	105	97.5 (inactive)	90 (inactive)
O=C(O)Cc1c[nH]c2ccc(O)cc12 [5-Hydroxyindolacetic acid]	104	99.5	99.9 (inactive)	97.9 (inactive)
CCCCNc1ccc(C(=O)OCCN(C)C)cc1.Cl [Tetracaine hydrochloride]	100	101	102 (inactive)	95.8 (inactive)
Nn1nnc2ccccc21 [1-Aminobenzotriazole]	106	107	92.8 (inactive)	85.9 (inactive)
O=C1CC(=O)c2c(Cl)c(Cl)c(Cl)c(Cl)c21 [4,5,6,7-tetrachloro-1H-indene-1,3(2H)-dione]	101	103	117 (inactive)	99.1 (inactive)
CCCCCCCCCCCCCC=CC(O)C(CO)NC(C)=O (configuration not stated) [C2 Ceramide]	101	107	94.8 (inactive)	102 (inactive)
CN(C)CCOC(c1ccccc1)c1ccccc1.Cl [Diphenhydramine.HCl]	106	103	100 (inactive)	107 (inactive)
CCC1(O)CC2CN(CCc3c([nH]c4ccccc34)C(C(=O)OC)(c3cc4c(cc3OC)N(C=O)C3C(O)(C(=O)OC)C(OC(C)=O)C5(CC)C=CCN6CCC43C65)C2)C1.O=S(=O)(O)O (configuration not stated) [Vincristine sulfate]	57.3 ± 1	9.46 ± 1.6	167 (active)	151 (active)
Br.Br.N=C(N)SCCc1cccc(CCSC(=N)N)c1 [1,3-PBIT dihydrobromide]	117	113	97.4 (inactive)	98.4 (inactive)
CC(C)(CO)C(O)C(=O)NCCC(=O)O (configuration not stated) [Pantothenic acid]	104	95.9	106 (inactive)	98.2 (inactive)
COC1C(N(C)C(=O)c2ccccc2)CC2OC1(C)n1c3ccccc3c3c4c(c5c6ccccc6n2c5c31)C(=O)NC4 (configuration not stated) [Staurosporine, N-benzoyl-]	66	53.5	82.4 (inactive)	108 (inactive)
O=C(Oc1cc(S(=O)(=O)c2ccccc2)ccc1[N+](=O)[O-])c1ccc(Cl)cc1 [2-nitro-5-(phenylsulfonyl)phenyl 4-chlorobenzoate]	99.5	87.8	96.7 (inactive)	111 (inactive)
